Source: PubChem (National Center for Advancing Translational Sciences (NCATS))
FUS yeast rescue = FUS proteinopathy suppression in yeast | S. cerevisiae FUS-expressing, growth rescue, OD600, 24 h | Potency, µM (titrated, usually from 76.6 µM), most hits filed as activators | hit rate 0.24% among 390,000 | AID 1347120;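 note: potency is the fitted concentration of half-maximal effect; plate controls were DMSO vehicle for no effect and reference control for full effect; nearly all actives have a fitted effect of over 55% in size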
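Absorbance at 600 nm, taken 24hr after compound addition, measured rescue of FUS-yeast growth at 30C. Induction used 2% galactose with seeding at OD 0.005. Controls: CP55940 from 92uM final, DMSO only.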
IDH1 R132H inh = blocks human mutant IDH1 R132H enzyme. hit rate 0.093% among 390,000. IDH1-R132H enzyme, NADPH consumption, diaphorase/resazurin fluorescence. Potency, µM (top dose mostly 76.6 µM), inactives show top-dose activity change, negative = inhibition, hits mostly inhibitors; note: potency is the fitted concentration of half-maximal effect; % is set by controls: 0 for no effect and ±100 for the full control effect; nearly all actives have a fitted effect of over 65% in size
Target sequence (O75874 whole entry R132H, stated change not applied): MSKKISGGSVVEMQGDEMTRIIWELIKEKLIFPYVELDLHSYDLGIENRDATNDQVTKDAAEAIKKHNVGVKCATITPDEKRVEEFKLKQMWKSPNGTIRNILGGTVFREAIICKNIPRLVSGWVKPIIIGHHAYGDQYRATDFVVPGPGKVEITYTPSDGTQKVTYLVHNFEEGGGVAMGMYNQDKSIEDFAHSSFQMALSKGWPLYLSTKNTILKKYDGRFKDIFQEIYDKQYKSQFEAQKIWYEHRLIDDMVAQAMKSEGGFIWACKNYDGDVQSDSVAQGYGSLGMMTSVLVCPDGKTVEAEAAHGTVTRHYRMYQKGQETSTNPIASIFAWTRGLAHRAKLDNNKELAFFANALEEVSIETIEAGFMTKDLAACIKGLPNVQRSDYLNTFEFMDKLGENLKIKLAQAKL
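IDH1-R132H (0.5 ug/mL dispensed) in pH 7.5 Tris buffer was preincubated 30 min with compound, then given a substrate mix of 0.016 mM NADPH and 2 mM alpha-KG for 80 min at room temperature; remaining NADPH was read by diaphorase/resazurin fluorescence.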
TDP-43 yeast inh = TDP-43 toxicity inhibition in yeast. TDP-43 expressing yeast growth rescue, BacTiter-Glo, 24 h. Potency, µM (series often up to 46.1 µM), for inactives: at the top dose growth rescue (activation), hits mostly activators. hit rate 1.8% among 410,000; note: potency is the fitted concentration of half-maximal effect; % of control where 0% means no effect; nearly all actives have a fitted effect of over 50% in size
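Yeast cells expressing TDP-43 under galactose induction are exposed to compounds for 24 hr at 30 deg C. BacTiter-Glo luminescence measures growth, so protective compounds score as activators.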
aSyn rescue = inhibitors of alpha-synuclein toxicity in yeast; hit rate 0.14% among 370,000; Yeast expressing alpha-synuclein, growth rescue, BacTiter-Glo, 24 h; Potency, µM (series often up to 46.1 µM), for the others: top-dose growth rescue (activation), most hits filed as activators; note: potency is the fitted concentration of half-maximal effect; % of control where 0% means no effect; nearly all actives have a fitted effect of over 65% in size
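Screening used galactose-induced yeast with toxic alpha-synuclein levels, exposed to compound for 24 hr at 30 deg C. Cell growth, read with BacTiter-Glo luminescence, gave the measured signal.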
Abeta yeast res = compounds reversing amyloid beta toxicity in yeast; yeast expressing A-beta42, growth rescue, OD600, 48 h; response scale: 0% DMSO, 100% iron-clioquinol control; Potency, µM (series often up to 46.1 µM), most hits filed as activators; hit rate 0.063% among 410,000; note: potency is the fitted concentration of half-maximal effect; nearly all actives have a fitted effect of over 55% in size
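Growth rescue measured by 600 nm absorbance after 48 h yeast culture at 30 C with compound. Values normalized between DMSO and an equimolar ferric chloride plus clioquinol control.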
LDHA inh = blocks human lactate dehydrogenase A; hit rate 0.15% among 480,000; AID 1347041; purified LDHA, NADH/diaphorase-resazurin fluorescence; hits give low values; activity change, % (values are at about 110 or 230 µM); in the data active = activity change below about -30%; inconclusive = mostly about -25% to -30%;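 note: plate controls were DMSO wells for no effect and wells without enzyme for full effect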
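Resorufin fluorescence (ex540/em590), read at 0 and 20 min after diaphorase/resazurin addition, reports the NADH left after a 5 min room-temperature reaction of 2 nM human LDH5 with 0.06 mM NADH and 0.2 mM pyruvate.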
Numbers without * were called inactive. Shown are actives, neighbours in structure and some others; about 2% of the full set was active somewhere. Unless noted, calls come from the whole dose curve; as a rule, active = well fitted curve in the direction sought with a large enough effect; inconclusive = small, poorly fitted or top-dose-only effect, or another doubt; inactive = no such curve, though single readings can be large; an effect the other way counts as inactive or inconclusive.

For COc1ccc(Cn2c(C(=O)O)c(CNCCc3cc(OC)ccc3OC)c3ccc(C)cc32)cc1 the results were FUS yeast rescue 28µM*, IDH1 R132H inh 10%, TDP-43 yeast inh 4%, Abeta yeast res inactive and LDHA inh 6.
For CCC(=O)N1N=C(c2cccs2)CC1c1ccc(OC)cc1 (configuration not stated) the results were FUS yeast rescue inactive, IDH1 R132H inh -1%, TDP-43 yeast inh inconclusive, aSyn rescue 2%, Abeta yeast res inactive and LDHA inh 0.
`CCCCNC(=S)N1CCn2cccc2C1c1ccccc1` (configuration not stated) gave FUS yeast rescue inactive, IDH1 R132H inh -6%, aSyn rescue -6%, Abeta yeast res inactive and LDHA inh -1.
Screening O=S(=O)(c1ccc2c(c1)OCCO2)N1CCN(c2ncnc3sccc23)CC1 returned FUS yeast rescue inactive, IDH1 R132H inh -4%, TDP-43 yeast inh 22%, aSyn rescue 10%, Abeta yeast res inactive and LDHA inh -1.
Screening CCOC(=O)N1CCN(Cc2nc3c(c(=O)n(C)c(=O)n3C)n2CC(=O)OC)CC1 returned LDHA inh -3.
`COc1cc(C(=O)NNC(=O)c2nn(C)c(=O)c3ccccc23)cc(OC)c1OC` gave FUS yeast rescue inactive, IDH1 R132H inh 1%, TDP-43 yeast inh 3.2µM*, aSyn rescue -6%, Abeta yeast res inactive and LDHA inh -2.
`COc1ccc(/C=C2\SC(N)=NC2=O)cc1` gave FUS yeast rescue inactive, IDH1 R132H inh -4%, TDP-43 yeast inh inconclusive, aSyn rescue 0%, Abeta yeast res inactive and LDHA inh -3.
Screening COc1ccc(CNC(=S)N/N=C(/C)c2ccccc2)cc1 returned FUS yeast rescue inactive, IDH1 R132H inh 2%, TDP-43 yeast inh 18µM*, aSyn rescue -19%, Abeta yeast res inconclusive and LDHA inh -9.
Screening O=c1oc2ccc(Cl)cc2cc1-c1nc(-c2ccccc2)cs1 returned LDHA inh 7.
Screening Cc1ccc(Cl)cc1NC(=O)C(C)N(C)Cc1ccc2c(c1)OCCO2 (configuration not stated) returned LDHA inh 0.
`C/C(=N\NC(=O)c1cc2ccccc2cc1O)c1ccccn1` gave FUS yeast rescue inactive, IDH1 R132H inh 22%, TDP-43 yeast inh -26%, aSyn rescue 10µM*, Abeta yeast res inconclusive and LDHA inh 13.
`Nc1nc(Nc2ccccc2Br)nc(C(F)(F)F)n1` gave FUS yeast rescue inactive, IDH1 R132H inh 0%, TDP-43 yeast inh 18µM*, aSyn rescue -5%, Abeta yeast res inactive and LDHA inh -1.
N#Cc1cnc2ncnn2c1N was read as LDHA inh 12.
`Cc1ccc(Cc2c(-c3ccc(C)cc3)nc3c(C)cc(Br)cn23)cc1` gave FUS yeast rescue inactive, TDP-43 yeast inh 6%, aSyn rescue 13%, Abeta yeast res inactive and LDHA inh -9.
For Cc1noc2ncnc(Sc3ccc(Cl)cc3)c12 the results were FUS yeast rescue inactive, IDH1 R132H inh 0%, TDP-43 yeast inh 6.3µM*, aSyn rescue -4%, Abeta yeast res inactive and LDHA inh -9.
Cc1[nH]c2ccc(C(=O)N3CCN(c4cccc(Cl)c4)CC3)cc2c1C was read as FUS yeast rescue inconclusive, IDH1 R132H inh 6%, TDP-43 yeast inh inconclusive, aSyn rescue 20µM*, Abeta yeast res inactive and LDHA inh 2.
COC(=O)C1(C)CCCC2(C)c3cc(OC)ccc3C(=O)C(Br)C12 (configuration not stated) was read as FUS yeast rescue inconclusive, IDH1 R132H inh 2%, TDP-43 yeast inh 25µM*, aSyn rescue -4%, Abeta yeast res inactive and LDHA inh -1.
COc1ccc(-c2nc(C)c(CCNC(=O)c3cccs3)s2)cc1 was read as FUS yeast rescue inactive, IDH1 R132H inh 0%, TDP-43 yeast inh 14µM*, aSyn rescue -6%, Abeta yeast res inactive and LDHA inh -1.
Screening Cn1c(SCc2cccc(C(F)(F)F)c2)nnc1-c1ccco1 returned FUS yeast rescue inactive, IDH1 R132H inh 5%, TDP-43 yeast inh 20µM*, aSyn rescue 17%, Abeta yeast res inactive and LDHA inh 2.
CCOc1ccc2oc(=O)cc(CN3CCN(Cc4ccccc4F)CC3)c2c1 was read as LDHA inh -8.
O=C(CSc1ccc2c(c1)OCCCO2)Nc1ccc2ccccc2c1 was read as LDHA inh 25.
For CCc1cc(C(=O)Nc2ccccc2C#N)cs1 the results were LDHA inh -1.
Screening c1ccc(COc2ccc3[nH]ccc3c2)cc1 returned LDHA inh 0.
COc1ccc(-c2cn[nH]c2-c2ccc(OC)cc2O)cc1 was read as FUS yeast rescue inactive, IDH1 R132H inh -6%, TDP-43 yeast inh 25µM*, aSyn rescue 22µM*, Abeta yeast res inconclusive and LDHA inh 2.
For Cc1ccc(-n2c3nc(=O)[nH]c(=O)c-3cc3ccc(Cl)cc32)c(C)c1 the results were LDHA inh -10.
CSc1cccc(NC(=O)COc2coc(CN3CCSCC3)cc2=O)c1 was read as LDHA inh -38*.
`CCCOc1cccc(C(=O)Nc2cc(-c3nc4ccccc4[nH]3)ccc2C)c1` gave FUS yeast rescue inconclusive, IDH1 R132H inh 1%, TDP-43 yeast inh 5%, Abeta yeast res inactive and LDHA inh 2.
Cc1cccc(-c2nc(CCNC(=O)COc3ccccc3)cs2)c1 was read as FUS yeast rescue inactive, IDH1 R132H inh -6%, TDP-43 yeast inh 35µM*, Abeta yeast res inactive and LDHA inh 5.
For Cc1ccc(Cl)cc1-n1c(CCC(=O)O)ccc1-c1cccs1 the results were FUS yeast rescue inactive, IDH1 R132H inh -6%, TDP-43 yeast inh 13µM*, Abeta yeast res inactive and LDHA inh 0.
Screening O=P(NC1CCCCC1)(c1ccccc1)c1ccccc1 returned FUS yeast rescue inactive, IDH1 R132H inh 1%, TDP-43 yeast inh -15%, aSyn rescue 7%, Abeta yeast res inactive and LDHA inh -9.
For CCNc1nc(-c2[nH]c(C)c(C(=O)OC)c2C)cs1 the results were LDHA inh -25.
COc1ccc(C2=CC(=O)C[C@H](c3ccc(Cl)cc3)C2)cn1 was read as FUS yeast rescue inactive, IDH1 R132H inh 14%, TDP-43 yeast inh 18µM*, aSyn rescue 5%, Abeta yeast res inactive and LDHA inh -2.
